GC-B act = GC-B (human) receptor activation; activation, % at 10 µM; 370,000 compounds, 0.11% hits; AID 1920062; HEK293-GC-B cells, CNP EC30, cGMP TR-FRET; 0% at EC30 CNP, 100% saturating CNP;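 active = activation at 10 µM reaching about 35% in either raw or pattern-adjusted values, limit read from the data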
TLR9-MyD88 block = TLR9-MyD88 interaction inhibition | Q9NR96+Q99836 | CHO BLA complementation TLR9-MyD88, CCF4 FRET ratio | inhibition, % at 4.98 µM | 340,000 compounds, 0.21% hits | AID 504734;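 active = inhibition above the mean over all tested compounds plus 3 SD, cut at about 21% in these data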
TLR4 MyD88 comp = TLR4-MyD88 interaction inhibition in cells; O00206+Q99836; HeLa CL3-4 TLR4/MyD88 BLA complementation, FRET ratio; inhibition, % at 8.4 µM; 200,000 compounds, 0.18% hits; in the data active = inhibition above about 25%
Target sequence (O00206 whole entry, looked up): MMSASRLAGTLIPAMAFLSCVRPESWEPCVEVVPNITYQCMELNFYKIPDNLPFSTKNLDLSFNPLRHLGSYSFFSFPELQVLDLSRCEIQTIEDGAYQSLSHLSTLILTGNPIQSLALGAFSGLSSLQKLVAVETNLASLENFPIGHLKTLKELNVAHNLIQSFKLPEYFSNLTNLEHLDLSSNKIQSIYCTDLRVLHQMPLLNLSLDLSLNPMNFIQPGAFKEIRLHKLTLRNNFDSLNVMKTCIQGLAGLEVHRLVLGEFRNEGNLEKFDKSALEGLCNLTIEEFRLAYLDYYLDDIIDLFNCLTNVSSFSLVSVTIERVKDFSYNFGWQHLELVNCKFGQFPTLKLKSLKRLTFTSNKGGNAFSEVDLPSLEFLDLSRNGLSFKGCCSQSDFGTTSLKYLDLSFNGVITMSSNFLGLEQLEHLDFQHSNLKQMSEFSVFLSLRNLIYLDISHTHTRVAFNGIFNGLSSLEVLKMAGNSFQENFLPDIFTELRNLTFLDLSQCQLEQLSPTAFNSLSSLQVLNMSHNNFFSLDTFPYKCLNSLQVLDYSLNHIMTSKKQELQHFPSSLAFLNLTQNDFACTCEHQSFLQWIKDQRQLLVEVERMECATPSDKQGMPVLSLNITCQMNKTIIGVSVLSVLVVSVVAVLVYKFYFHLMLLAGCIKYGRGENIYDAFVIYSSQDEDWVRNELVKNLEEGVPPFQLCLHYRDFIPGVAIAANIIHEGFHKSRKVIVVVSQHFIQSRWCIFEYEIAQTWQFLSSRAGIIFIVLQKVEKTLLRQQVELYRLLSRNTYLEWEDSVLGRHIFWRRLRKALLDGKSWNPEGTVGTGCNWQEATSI
Target sequence (Q99836 whole entry, looked up): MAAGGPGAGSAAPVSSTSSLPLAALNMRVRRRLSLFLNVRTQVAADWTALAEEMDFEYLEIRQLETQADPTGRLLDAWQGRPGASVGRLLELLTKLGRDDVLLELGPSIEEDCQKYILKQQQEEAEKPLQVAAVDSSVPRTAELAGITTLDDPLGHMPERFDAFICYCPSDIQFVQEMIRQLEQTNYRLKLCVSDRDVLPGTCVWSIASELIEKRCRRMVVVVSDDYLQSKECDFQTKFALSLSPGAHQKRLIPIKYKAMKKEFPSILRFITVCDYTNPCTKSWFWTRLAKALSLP
GC-A act = GC-A (human) enzyme activation; P16066; 370,000 compounds, 0.14% hits; HEK293 GC-A cells, cGMP TR-FRET, EC30 ANP; 0% at EC30 ANP, 100% saturating ANP; activation, % at 10 µM; in the data active = activation above about 40%
NOD2-RIPK2 inh = inhibitors of human NOD2-RIPK2 interaction; O43353; inhibition, % at 4.98 µM; CHO BLA complementation NOD2-RIPK2, CCF4 ratio; 360,000 compounds, 0.38% hits; in the data active = inhibition above about 21%
Neddylation inh = inhibitors of human cullin neddylation; inhibition, % at 25 µM; TR-FRET cullin neddylation, biochemical; 360,000 compounds, 0.58% hits; P61081+Q13564; in the data active = inhibition above about 36%
Neddyl conf = confirmation of human cullin neddylation inhibitors; shares compounds with Neddylation inh; TR-FRET cullin neddylation biochemical assay; calls only at 25 µM; 1,800 compounds, 13% hits; in the data active = inhibition above about 40%;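 also: neddylation substrate is the cullin 1 ring ligase complex with SKP2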
Of the large screens only hits and unclear results are named; the others gave an inactive call (follow-up assays come after a bar, where shown). This is a sample that favours compounds with a hit; in the whole collection about 1.2% have one here.

Cc1cc2nc(-c3ccccc3)c(Cc3ccccc3)n2c(C)c1Br	none (no result: TLR9-MyD88 block, TLR4 MyD88 comp)
C[C@H](NC(=O)c1cc2c(cn1)[nH]c1ccccc12)C(=O)O	Neddylation inh 42.0 (no result: TLR4 MyD88 comp) | Neddyl conf active
Cc1cc(=O)oc2cc(OCC(=O)N3CCCC3)c(Cl)cc12	Neddylation inh 60 (not shown: TLR4 MyD88 comp)
COc1ccc(-c2cc(C(F)(F)F)n3nc(C(=O)N4CCCCC4)cc3n2)cc1OC	Neddylation inh 38.1 | Neddyl conf inactive
O=C(CSc1ccccc1)N/N=C/c1ccccc1O	none
COc1ccc(-c2nn(-c3ccccc3)cc2C2CC(c3cccs3)=NN2C(=O)CCCC(=O)O)cc1 (configuration not stated)	Neddylation inh 47 | Neddyl conf inactive
Cn1c2ccccc2c2c(C(=O)N3CCN(c4ccccn4)CC3)cn(C3CCCC3)c(=O)c21	none
O=C(NCc1ccccc1)N(Cc1cc2cc3c(cc2[nH]c1=O)OCO3)CC1CCCO1 (configuration not stated)	Neddylation inh 41.2 | Neddyl conf inactive
CCCc1cc(=O)oc2c(C)c(OCC(=O)NCCN3CCOCC3)ccc12	none (no result: TLR4 MyD88 comp)
Nn1c(SCC(=O)Nc2ccccc2-c2ccccc2)nnc1-c1cc(-c2ccc(F)cc2)n[nH]1	none (no result: TLR9-MyD88 block, TLR4 MyD88 comp, NOD2-RIPK2 inh, Neddylation inh)
COCCCn1c(=O)c2sccc2n2c(CCCC(=O)NCc3ccc(F)cc3)nnc12	Neddylation inh 42 (no result: TLR4 MyD88 comp) | Neddyl conf inactive
Cn1c(NCC2CCCO2)nc2c1c(=O)n(Cc1ccccc1)c(=O)n2C (configuration not stated)	none
COc1ccc(Br)cc1/C=N/Nc1ccccn1	none (no result: TLR4 MyD88 comp)
CC(C)C[C@H]1CN([C@@H](Cc2ccc(O)cc2)CN2CCC[C@H]2CN2C(=O)C(=O)NC[C@@H]2Cc2ccccc2)C(=O)C(=O)N1CC1CCCCCC1	none (no result: TLR9-MyD88 block, TLR4 MyD88 comp)
CCCC[n+]1ccn(-c2nc3ccccc3nc2[N-]S(=O)(=O)c2ccc(Br)cc2)c1	none (no result: TLR4 MyD88 comp)
Cn1c2ccccc2c2c(C(=O)N3CCN(C(=O)c4ccco4)CC3)cn(C3CCCCC3)c(=O)c21	Neddylation inh 44.7 | Neddyl conf inactive
O=c1[nH]c2ccccc2c2cn(-c3ccccc3)nc12	Neddylation inh 41.6 (no result: TLR4 MyD88 comp) | Neddyl conf inactive
CCOC(=O)c1cc(-c2ccc(F)cc2)nc2c1c(=O)[nH]c(=O)n2Cc1ccccc1	GC-B act 43.1 (no result: TLR4 MyD88 comp)
C[C@H]1[C@@H](NCc2cccs2)CC[C@@]23CCCN2C(=O)CCC[C@@H]13	none (no result: TLR9-MyD88 block, TLR4 MyD88 comp, NOD2-RIPK2 inh, Neddylation inh)
COC(=O)c1cc(COc2ccc3ccc(=O)oc3c2)c(C)o1	Neddylation inh 56 | Neddyl conf active
O=C(c1cc2nc(-c3ccco3)cc(C(F)(F)F)n2n1)N1CCN(c2ccccc2)CC1	none
CC1=C(C(=O)OCc2ccccc2)C(/C=C/c2ccccc2)NC(=S)N1 (configuration not stated)	none
CCOc1cc(/C=N/NC(=O)c2cc(C)n(-c3ccc(F)cc3)c2C)ccc1O	Neddylation inh 40.4 (no result: TLR4 MyD88 comp) | Neddyl conf inactive
Cc1ccc(-c2nc3ncccc3o2)cc1NC(=O)C(C)(C)C	Neddylation inh 40.6 (not shown: TLR4 MyD88 comp)
Cc1cc2nc(/C=C/c3cccnc3)[nH]c2cc1C	none (no result: TLR4 MyD88 comp)
O=C(NC1CCCCC1)C(c1ccncc1)n1c(=O)c(-c2ccccc2)nc2ccccc21 (configuration not stated)	Neddylation inh 45 (no result: TLR9-MyD88 block, TLR4 MyD88 comp) | Neddyl conf active
O=C1CC(NS(=O)(=O)c2cc(F)ccc2F)CN1c1ccc2c(c1)OCCO2 (configuration not stated)	none (no result: TLR4 MyD88 comp)
CN(Cc1ccccc1)C(=O)C1CCN(S(=O)(=O)c2ccc3nc4c(c(C(=O)O)c3c2)CCCC4)CC1	none (no result: TLR4 MyD88 comp)
O=C(O)CCc1ccc(-c2ccc(F)cc2)n1CC1CCCO1 (configuration not stated)	none
C(=C\c1cccc2ccccc12)/c1nnc(-c2cccs2)o1	Neddylation inh 47
Cc1ccn2c(=O)c(C(=O)NC3CCCCC3C)c(O)nc2c1 (configuration not stated)	Neddylation inh 44.1 (no result: TLR4 MyD88 comp) | Neddyl conf inactive
CCOC(=O)C1=NN(c2ccc(C)cc2)CC1C(=O)OC (configuration not stated)	Neddylation inh 39 | Neddyl conf inactive
O=C(Nc1ccccc1)c1cccc(C(=O)Nc2ccccc2)n1	Neddylation inh 51 (no result: TLR4 MyD88 comp) | Neddyl conf inactive
Nc1c(C(=O)Nc2ccccc2)c2nc3ccccc3nc2n1CCCN1CCOCC1	Neddylation inh 57 (no result: TLR4 MyD88 comp) | Neddyl conf active
CC(C)(C)C(=O)Cn1ncc(N2CCOCC2)c(Br)c1=O	none
O=c1[nH]c2ccccc2c2ccccc12	none
Cn1c(=O)c(Cc2ccccc2)c(O)c2ccccc21	none
O=C(O)/C=C/C(=O)Nc1ccc2nccnc2c1	Neddylation inh 41 | Neddyl conf inactive
O=C(NCc1cccnc1)c1ccccc1NS(=O)(=O)c1ccc(Br)cc1	none (no result: TLR4 MyD88 comp)
O=C(c1ccco1)N(CCO)Cc1cc2cc3c(cc2[nH]c1=O)OCO3	none
OC1CCCN(Cc2cccc3ccccc23)C1 (configuration not stated)	none
Cc1ccc(Nc2c(-c3ccccc3O)nc3ncccn23)cc1	GC-A act 53.9 (no result: TLR4 MyD88 comp)
COc1ccc2ccc(=O)oc2c1CC(=O)C(C)C	Neddylation inh 44 (no result: TLR4 MyD88 comp) | Neddyl conf inactive
Cc1ccc(CNC(=O)c2cc3c(=O)n4ccccc4nc3n(Cc3ccco3)c2=N)cc1	none (not shown: TLR4 MyD88 comp, Neddylation inh)
CC(Oc1ccc2ccc(=O)oc2c1)C(=O)N1CCOCC1 (configuration not stated)	Neddylation inh 53.0 (not shown: TLR4 MyD88 comp)
COCCCNC(=O)c1cc(S(=O)(=O)NCCCN2CCCC2=O)ccc1Cl	none (no result: TLR4 MyD88 comp)
CCOC(=O)N1CCN(C(=O)Nc2ccc3nc(-c4ccccn4)c(-c4ccccn4)nc3c2)CC1	none (not shown: Neddylation inh)
CC(Oc1ccc2c(-c3ccccc3)cc(=O)oc2c1)C(=O)N1CCOCC1 (configuration not stated)	none (no result: TLR4 MyD88 comp)
C=CCN1C(=O)c2ccccc2NC1c1cc(Br)cs1 (configuration not stated)	none (no result: TLR4 MyD88 comp)
CN(CCOC(=O)CC1C=CCC1)C1CN(Cc2cn(Cc3ccccc3Cl)nn2)S(=O)(=O)C1 (configuration not stated)	none (no result: TLR9-MyD88 block, TLR4 MyD88 comp, NOD2-RIPK2 inh, Neddylation inh)
CO[C@H]1CN(C)C(=O)c2ccc(NC(=O)C3CCC3)cc2OC[C@H](C)N(CC2CCCCC2)C[C@@H]1C	none (no result: TLR9-MyD88 block, TLR4 MyD88 comp)
CC1CC(=O)C2=C(C1)Nc1ccccc1N=C2 (configuration not stated)	none
O=c1[nH]c2cc3c(cc2cc1CN(CCN1CCOCC1)C(=S)NCC1CCCO1)OCO3 (configuration not stated)	none (not shown: Neddylation inh)
